# Only a selection was taken, and hits are over-represented in it overall.
# Tb PYK inh: blocks Trypanosoma brucei pyruvate kinase; AID 624173; Q57TT1; TbPYK enzyme, Kinase-Glo Plus ATP luminescence, 45 min; Potency, µM (titrated, usually from 76.8 µM), for inactives: at the highest dose activity, negative = inhibition, hits mostly inhibitors; 0.12% of 410,000 active; note: potency is the fitted concentration of half-maximal effect; % is set by controls: 0 for no effect and ±100 for the full control effect; nearly all actives have a fitted effect of over 50% in size
#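 Luminescent Kinase-Glo Plus end-point after 45 min room-temperature reaction of T. brucei pyruvate kinase started with 130 uM ADP (final). Buffer TEA 50 mM pH 7.2 with KCl, MgCl2, BSA, Tween-20; titration-based qHTS with fitted concentration-effect curves.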
# LmPK inh: LmPK (Leishmania mexicana) enzyme inhibition. Q27686. Potency, µM (series often up to 57.5 µM), inactives show top-dose activity change, negative = inhibition, hits mostly inhibitors. purified LmPK, Kinase-Glo ATP luminescence, 1 h. AID 1721. 0.37% of 290,000 active; note: potency is the fitted concentration of half-maximal effect; % is set by controls: 0 for no effect and ±100 for the full control effect
#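 ATP generated from ADP (0.1 mM) and PEP (0.5 mM) by 0.1 nM LmPK over 1 h at room temperature (pH 7.2 imidazole buffer) was detected by coupled luciferase luminescence. Values were normalized to uninhibited and no-enzyme wells.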
# CHX counter: counter-screen for Shiga toxin inhibitors: cycloheximide protein synthesis inhibition; cell reporter, cycloheximide protein synthesis inhibition counterscreen; max response, %; 12% of 300,000 active; AID 2314; in the data active = max response mostly above about 13%, no sharp cut-off; inactive = mostly below about 14%; note: read at 38.3 µM for the half of the compounds with a filed dose; 0% is about no effect
# Giardia FBPA inh: blocks Giardia fructose-bisphosphate aldolase activity | A8B2U2 | purified Giardia FBPA | Potency, µM (titrated, usually from 59.6 µM), for the others: top-dose activity, negative = inhibition, usual class: inhibitors | 0.71% of 290,000 active; note: potency is the fitted concentration of half-maximal effect; % is set by controls: 0 for no effect and ±100 for the full control effect; nearly all actives have a fitted effect of over 55% in size
# Target sequence (A8B2U2 whole entry, looked up): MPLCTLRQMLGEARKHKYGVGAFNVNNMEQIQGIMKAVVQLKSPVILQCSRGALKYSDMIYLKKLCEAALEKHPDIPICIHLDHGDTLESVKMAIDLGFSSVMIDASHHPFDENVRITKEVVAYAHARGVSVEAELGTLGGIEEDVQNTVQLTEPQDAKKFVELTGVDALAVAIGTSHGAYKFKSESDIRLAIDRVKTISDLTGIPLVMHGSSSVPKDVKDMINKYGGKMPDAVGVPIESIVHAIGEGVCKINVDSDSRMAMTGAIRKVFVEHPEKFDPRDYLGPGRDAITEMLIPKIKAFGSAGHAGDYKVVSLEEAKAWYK
#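 Giardia FBPA (40 nM reagent) was preincubated 10 min at RT with compound (up to 57.5 uM final), then substrate plus GAPDH/TPI/NAD/arsenate coupling system with diaphorase/resazurin was added; resorufin fluorescence (525/598 nm) was read after 20 min.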
# Shiga toxin inh: blocks Shiga toxin action in Vero cells | Vero cells, Shiga toxin protein synthesis inhibition reporter | inhibition, % at 38.7 µM | 9.2% of 290,000 active; in the data active = inhibition mostly above about 28%, no sharp cut-off; inactive = mostly below about 43%; note: 0% is about no effect
# RE007 growth inh: less growth of the S. pombe RE007 Vpr strain | S. pombe RE007 Vpr strain, BacTiter-Glo ATP luminescence, 24 h | Potency, µM (titrated, usually from 92.2 µM), for the others: at the top dose activity change, negative = less growth, actives largely listed as inhibitors | 0.21% of 360,000 active; active = well fitted falling curve with a large enough effect; inconclusive = small, poorly fitted or top-dose-only effect; inactive = no such curve, though single readings can be large or run the other way; note: potency is the fitted concentration of half-maximal effect; % is set by controls: 0 for no effect and ±100 for the full control effect; nearly all actives have a fitted effect of over 50% in size
#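 Fission yeast strain RE007, carrying one chromosomally integrated HIV-1 vpr copy, was seeded at OD 0.01 in PMG+AL medium with 23 nL pinned compound. After 24 h at 30 °C and 99% humidity, viability was read by BacTiter-Glo luminescence.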
# * hit, by the source's call; ? = inconclusive; . = not tested or not shown; + = active, no number; [ ] = another dose, or the depositor's remark. Unless noted, calls come from the whole dose curve; as a rule, active = well fitted curve in the direction sought with a large enough effect; inconclusive = small, poorly fitted or top-dose-only effect, or another doubt; inactive = no such curve, though single readings can be large; an effect the other way counts as inactive or inconclusive.
SMILES,Tb PYK inh,LmPK inh,CHX counter,Giardia FBPA inh,Shiga toxin inh,RE007 growth inh
Cc1ccc2c3c(cccc13)-c1ccccc1C2=O,1%,-2%,28*,1%,14,0%
O=C(O)CN1C(=O)/C(=C\c2cc(Br)ccc2OCc2ccc(F)cc2)SC1=S,2%,6%,-4,14%,-7,-3%
CNC(=O)C[C@@H]1C(=O)N(c2ccc(OC)cc2)CC1(C)C,-10%,.,.,.,.,6%
Cn1c(=NC(=O)c2cccc([N+](=O)[O-])c2)sc2ccccc21,4%,-9%,27*,1%,119*,1%
COc1ccccc1S(=O)(=O)Cc1ccc(C(=O)NCc2ccc(Cl)cc2)o1,1%,.,.,.,.,.
CCOC(=O)c1c(C)[nH]c(C)c1S(=O)(=O)N1CCCC(C(=O)Nc2cccc(CC)c2)C1 (centres undefined),-4%,.,.,.,.,.
Cc1ccc(-n2cnc3cc(NCc4cccs4)ccc32)cc1,-13%,6%,53*,-21%,100*,22µM*
O=C(O)c1cccc(-c2ccc(/C=N/NC(=O)c3cccnc3)o2)c1,-18%,6%,83*,-17%,171*,1%
CC(C)=CC(=O)Nc1ccc2c(c1)OCO2,-23%,?,25*,-3%,68*,-10%
O=C1NC(=O)/C(=C\c2ccc(Cl)cc2Cl)N1,-3%,.,.,.,.,5%
Cc1cccc(/C=N/NC(=O)c2ccc(Br)cc2)c1,-15%,-5%,34*,1%,70*,.
COc1ccc(O)c(C2NC(CC(C)C)(C(=O)O)C3C(=O)N(Cc4ccccc4)C(=O)C23)c1 (centres undefined),4%,1%,8.5*,-18%,-7,9%
COc1cccc(C(=O)Nc2ccc(NC(=O)C3CC3)cn2)c1,-19%,?,29*,-1%,70*,4%
COc1ccc(C(=O)OCC(=O)Nc2c(C)n(C)n(-c3ccccc3)c2=O)cc1OC,3%,.,.,.,.,4%
Cc1cc(=O)oc2cc(OC(=O)c3ccco3)ccc12,0%,9%,4,-3%,-2,?
COc1ccc(S(=O)(=O)NCc2ccc(C(=O)O)cc2)cc1,-11%,3%,-3,6%,-1,7%
COc1cccc(C2CCCN2Cc2nc(-c3sccc3C)oc2C)c1 (centres undefined),-2%,8%,1,-1%,-3,5%
N/C(=N\OC(=O)COc1ccccc1)c1ccccn1,-2%,-14%,34*,1%,66*,14%
COc1ccc(-n2c(/C=C/c3ccccc3F)nc3cc(OC)c(OC)cc3c2=O)cc1Cl,-3%,.,.,.,.,.
CC1=CCC(/C=N\Nc2nnc3c(n2)[nH]c2ccccc23)CC1 (centres undefined),.,-10%,76*,6%,55*,.
COc1ccc2c(=O)c(C(=O)NCc3ccccc3)c[nH]c2c1,0%,2%,7,5%,15,5%
C/C(=N\NC(=S)NCc1ccccc1)c1cccs1,3%,3%,35*,0%,135*,-5%
Cc1cccc(-c2cc3c(N=O)c4ccccc4c-3n[nH]2)c1,-17%,-14%,46*,0%,104*,-5%
COc1ccc2c(c1OC)C(=O)N1c3ccccc3COC21 (centres undefined),-1%,-14%,41*,-9%,80*,-20%
CC(=O)Nc1ccc(Nc2ncnc3c2cnn3-c2cccc(C)c2)cc1,6%,1%,33*,3%,55*,-1%
SMILES,Tb PYK inh,LmPK inh,CHX counter,Giardia FBPA inh,Shiga toxin inh,RE007 growth inh
COc1cccc(C=Nc2cccnc2)c1O,.,-30%,-2,-1%,8,.
CC(C)CCNC(=O)[C@@H](Cc1ccccc1)NC(=O)CC[C@H]1O[C@@H](n2ccc(=O)[nH]c2=O)[C@H](O)[C@@H]1O,-14%,.,.,.,.,5%
Cc1ccc(-c2noc(C3CCCN(C(=O)C4CCCCC4)C3)n2)o1 (centres undefined),-25%,-5%,24*,-4%,66,5%
O=C(NCc1cccc(F)c1)C1CCC(=O)N(CCc2cccc(F)c2)C1 (centres undefined),-2%,1%,20*,.,13,-9%
COc1ccc(OCc2cc(C(=O)N(C)C3CCOCC3)no2)c2ccccc12,1%,1%,47*,?,101*,-8%
CC(=O)Nc1c(C(=O)N2CCCCCC2)cnn1-c1ccccc1,-6%,3%,-4,1%,-24,-1%
O=C(Cc1ccccc1)N1CCc2ccccc21,-8%,0%,27*,21%,40*,-13%
Cc1ccc(-c2nnc(Nc3ccc(S(N)(=O)=O)cc3)c3ccccc23)cc1S(=O)(=O)N1CCOCC1,-6%,.,.,.,.,.
CCc1cccc(NC(=O)CC(c2ccc(OC)cc2)N2Cc3ccccc3C2=O)c1 (centres undefined),-1%,.,.,.,.,.
O=[N+]([O-])c1cc(-c2nc(-c3ccccc3)no2)ccc1N1CCCC1,0%,.,.,.,.,.
COc1cccc(Nc2ccc(C(=O)O)cc2N)c1,-10%,0%,62*,1%,74*,7%
COc1cc2c(cc1OC)C1N(CC2)C(=O)CCC12C(=O)CCCC2=O (centres undefined),.,.,.,-4%,.,.
Cc1c(-c2ccccc2)nnn1-c1ccc(F)cc1F,9%,-1%,45*,-5%,73*,3%
Oc1ccc(Br)cc1/C=N/N1CCCCC1,-11%,?,52*,0%,82*,-20%
O=C(O)c1ccc(/C=N/NC(=O)c2ccc3c(c2)OCCO3)cc1,0%,-3%,21*,.,22,-21%
COc1ccc(C(=O)[C@H]2[C@H]3C(=O)N(c4ccccc4)C(=O)[C@H]3C3C=CC=NN32)cc1 (some centres undefined),-13%,-2%,10,?,14,-22%
O=C(NCCCN1CCCC1=O)Nc1ccccc1Cl,3%,-1%,7,.,20,-6%
CC(C)CCNC(=O)c1cc2c(=O)n3ccccc3nc2s1,-5%,-7%,20*,-1%,41*,1%
CCCC(=O)n1nc(-c2ccc(C)cc2)nc1NCc1ccco1,-3%,-4%,32*,1%,76*,-13%
COc1cc(C2=NOC(C(=O)Nc3ccc(C(C)=O)cc3)C2)cc(OC)c1OC (centres undefined),-6%,3%,29*,6%,81*,4%
COc1cc(/C=N/NC(=O)c2cccc(C(=O)N/N=C/c3ccc(O)c(OC)c3)n2)ccc1O,5%,2%,10,1%,19,7%
COc1ccc(-c2ccc(C(=O)C3CC3)cc2)cc1,6%,-12%,16*,4%,65*,2%
CC(=O)C1=C(C)OC(N)=C(C#N)C1c1cc2cc(C)c(C)cc2nc1Cl (centres undefined),-1%,10%,31*,8%,+,18%
COc1ccccc1-c1ccc(SCc2ccccc2)nn1,3%,4%,38*,-4%,76*,-23%
C[C@@H](CO)NC(=O)c1ccc2c3n(nc2c1)-c1ccccc1CO3,?,14µM*,17*,0%,8,-17%
